# From PubChem BioAssay
# Shown are actives, neighbours in structure and some others; about 2.6% of the full set was active somewhere.
# KKLEB tox = counter-screen for CF NF-kB inhibitors: cytotoxicity | KKLEB CF airway cells viability, ATPlite luminescence, overnight; active compounds read low; cells stimulated with P. aeruginosa culture filtrate | activity change (cytotoxicity), % at 5 µM | 360,000 compounds, 0.36% hits | AID 602141;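 active = corrected activity change at or below -50% at 5 µM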
# Peg3 promoter = inhibitors of Peg3 promoter | inhibition, % at 20 µM | 360,000 compounds, 1.7% hits | AID 588405 | HeLa PEG-Prom luciferase reporter, luminescence, overnight;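 active = inhibition of at least 50% at 20 µM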
# CF NFkB inh = cystic fibrosis NF-kB activation inhibition. KKLEB NF-kB-GFP reporter, PAF-induced, GFP fluorescence overnight. inhibition, % at 5 µM. 360,000 compounds, 0.86% hits. AID 588850;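 active = at least 50% inhibition at 5 µM, scaled per plate between neutral and stimulator controls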;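 note: PAF is a Pseudomonas aeruginosa culture filtrate used as stimulus; plate controls were PAF-stimulated DMSO wells for no effect and unstimulated DMSO wells for full effect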
# Shn3 3UTR inh = Schnurri-3 reporter inhibition in Clone20 osteoblasts; Clone20 osteoblast Shn3 3'UTR firefly luciferase, 24 h; inhibition, % at 12.5 µM; 360,000 compounds, 0.52% hits;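 active = mean inhibition of at least 75% with every replicate also reaching 75%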;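 note: 0% = median of neutral control wells and 100% = pilot-screen positive control compound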
# HIF-2a block = inhibitors of HIF-2a | 786-0 RCC cells HIF-2a reporter, luciferase luminescence, overnight | inhibition, % at 18.8 µM | 360,000 compounds, 0.72% hits | AID 624352;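 active = inhibition of the luminescence signal of 40% or more relative to plate controls, in a single-dose primary screen at 18.75 µM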
# Mdm2 MdmX conf = confirmation of inhibitors of human Mdm2/MdmX interaction, set 2; shares compounds with HIF-2a block; SaOS-2 split-luciferase Mdm2/MdmX complementation, luminescence; inhibition, % at 8 µM; 740 compounds, 99% hits; AID 504601;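 active = mean inhibition of the luminescence signal across two replicates at or above 26 percent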
# Target sequence (O15151 whole entry, looked up): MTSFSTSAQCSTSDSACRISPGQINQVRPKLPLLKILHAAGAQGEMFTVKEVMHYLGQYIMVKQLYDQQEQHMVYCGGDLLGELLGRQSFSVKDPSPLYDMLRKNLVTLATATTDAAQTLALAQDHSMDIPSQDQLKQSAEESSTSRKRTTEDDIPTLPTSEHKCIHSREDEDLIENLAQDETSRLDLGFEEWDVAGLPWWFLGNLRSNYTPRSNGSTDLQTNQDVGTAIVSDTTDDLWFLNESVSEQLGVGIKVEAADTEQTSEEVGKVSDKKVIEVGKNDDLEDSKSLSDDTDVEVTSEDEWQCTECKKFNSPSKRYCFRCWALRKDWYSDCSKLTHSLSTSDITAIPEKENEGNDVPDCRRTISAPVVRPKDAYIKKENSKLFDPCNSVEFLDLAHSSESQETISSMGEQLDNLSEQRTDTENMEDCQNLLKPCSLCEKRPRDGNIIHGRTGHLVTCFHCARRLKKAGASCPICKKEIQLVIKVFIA
# Target sequence (Q00987 whole entry, looked up): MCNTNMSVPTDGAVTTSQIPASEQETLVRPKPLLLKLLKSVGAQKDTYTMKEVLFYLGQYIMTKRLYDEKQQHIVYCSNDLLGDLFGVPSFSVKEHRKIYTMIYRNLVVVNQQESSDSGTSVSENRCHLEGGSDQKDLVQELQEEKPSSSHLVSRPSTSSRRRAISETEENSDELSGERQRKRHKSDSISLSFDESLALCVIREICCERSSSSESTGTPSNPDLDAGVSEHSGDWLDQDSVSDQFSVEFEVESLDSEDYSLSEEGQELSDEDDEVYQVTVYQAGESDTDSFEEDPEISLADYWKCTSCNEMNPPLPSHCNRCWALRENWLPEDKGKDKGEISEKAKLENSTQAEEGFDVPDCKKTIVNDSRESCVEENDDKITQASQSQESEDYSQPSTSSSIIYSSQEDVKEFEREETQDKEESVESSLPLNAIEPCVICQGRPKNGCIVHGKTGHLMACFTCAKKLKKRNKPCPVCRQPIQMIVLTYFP
# HIF-2a conf = confirmation of HIF-2a inhibitors; 1,800 compounds, 56% hits; AID 651580; 786-0 RCC cells, HIF-2a luciferase reporter luminescence, overnight; inhibition, % at 18.8 µM; shares compounds with HIF-2a block;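 active = mean inhibition across four replicates of at least 40 percent at the single tested concentration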
# HIF-1a counter = HIF-1a inhibition counter-screen for HIF-2a hits. shares compounds with HIF-2a block. inhibition, % at 18.8 µM. 1,800 compounds, 72% hits. MiaPaCa-2 HIF-1a luciferase reporter, desferoxamine, overnight. AID 651589;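 active = mean inhibition of the reporter signal across four replicates at the single tested dose of 50% or more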
# Numbers without * were called inactive; x = no result shown.
SMILES,KKLEB tox,Peg3 promoter,CF NFkB inh,Shn3 3UTR inh,HIF-2a block,HIF-2a conf,HIF-1a counter,others
CCOC(=O)C(=Cc1c[nH]c2ccc(S(=O)(=O)N(C)C)cc12)C(=O)OCC,5,33,42,-14,56*,51*,81*,
COc1ccc(C(=O)Oc2cccc(Nc3ncnc4ccccc34)c2)cc1OC,-13,7,20,15,-9,x,x,
Cc1ccccc1S(=O)(=O)Cc1ccc(C(=O)NC2CCCCC2C)o1 (stereo unspecified),-5,15,21,14,17,x,x,
O=C(Nc1cccc(-c2ccc(N3CCCCC3)nn2)c1)c1ccc(Br)o1,-40,-98,12,-35,-168,x,x,
Cc1c(NCc2ccncc2)cccc1C(=O)O,-1,10,0,-16,10,x,x,
O=c1cc(-c2ccccc2)oc2ccc3ccccc3c12,-67*,43,-67,63,51*,70*,57*,
Cc1nn(-c2ccc(F)cc2)c2nc(N)c(C#N)c(-c3ccc(O)c(O)c3)c12,-1,41,10,16,24,x,x,
CC(NC(=O)CCc1nnc(-c2ccc(-c3ccccc3)cc2)o1)c1nccs1 (stereo unspecified),-4,-73,10,50,40*,51*,37,
Cn1nnnc1Sc1ncnc2scc(Br)c12,-42,104*,78*,97*,96*,65*,105*,
CC1CN=C(N(C(=S)Nc2ccccc2)c2cccc(C(F)(F)F)c2)S1 (stereo unspecified),13,-36,1,10,-71,x,x,
O=C(/C=C/c1cccc(Cl)c1)c1ccc([N+](=O)[O-])o1,-46,99*,87*,95*,97*,x,x,Mdm2 MdmX conf=102*
c1ccc(Oc2ccc3ccccc3n2)cc1,-4,-109,11,-48,-120,x,x,
O=C(Cn1ncc(Cl)c(Cl)c1=O)c1ccc(Cl)cc1,-3,108*,48,70,96*,-7,106*,
COc1cccc(Nc2nc(C(N)CC(C)C)cs2)n1 (stereo unspecified),-8,12,-17,15,-1,x,x,
O=C1NC(Cc2ccccc2)c2nc3cc(F)ccc3c(=O)n2-c2cc3ccccc3cc21 (stereo unspecified),-3,21,-9,-5,24,x,x,
O=C(Nc1ccccc1)C1=C(c2ccccc2)S(=O)(=O)CCS1(=O)=O,-83*,109*,85*,95*,72*,45*,86*,
O=c1[nH]cnc2c1nnn2C1OC(CO)C(O)C1O (stereo unspecified),-7,35,6,-39,-10,x,x,
Clc1ccccc1OCc1nn2c(-c3ccncc3)nnc2s1,-12,-9,14,9,2,x,x,
COC(=O)C1CCCCN1C(=O)c1cc(COc2cccc3cnccc23)on1 (stereo unspecified),-5,29,49,79,15,x,x,
Cc1ccc(NC(=O)c2cc(S(=O)(=O)N3CCOCC3)cn2C)cc1F,10,11,30,0,-1,x,x,
O=C1C(=O)c2ccc(-c3ccccc3)cc2-c2ccccc21,-100*,101*,102*,96*,93*,x,x,Mdm2 MdmX conf=103*
CC(=O)Nc1ccc(NC(=O)C(C)OC(=O)c2cc(S(=O)(=O)N3CCOCC3)ccc2Cl)cc1 (stereo unspecified),5,1,3,1,-2,x,x,
Cc1cccc(N2CN(Cc3ccco3)CNC2=S)c1,2,0,8,-22,6,x,x,
CCOC(=O)c1sc(NC(=O)c2cc3c(s2)CCC(C)C3)nc1C (stereo unspecified),3,24,3,9,48*,45*,-3,
COc1ccc(SN=C2C(C)=CC(=O)C=C2C)cc1,-5,9,11,14,-2,x,x,
CCOC(=O)c1cc(-c2csc(-c3ccc(C(C)(C)C)cc3)n2)on1,0,-8,-4,37,57*,58*,4,
CCOc1ccccc1C(=O)Nc1ccc2nc(N3CCN(c4ncccn4)CC3)cc(C)c2c1,x,x,x,x,x,x,x,Mdm2 MdmX conf=98*
O=C(Nc1cccc(C(=O)O)c1)Nc1ccccc1Cl,-6,-9,2,10,40*,32,-65,
